Shown is part of a subset that was picked to be rich in hits.
Shiga inhibitor = inhibitors of Shiga toxin in Vero cells; 290,000 tested, 9.2% active; inhibition, % at 38.7 µM; Vero cells, Shiga toxin protein synthesis inhibition reporter; in the data active means inhibition mostly above about 28%, no sharp cut-off; inactive means mostly below about 43%
RE007 growth inh = less growth of the S. pombe RE007 Vpr strain; S. pombe RE007 Vpr strain, BacTiter-Glo ATP luminescence, 24 h; Potency, µM (titrated, usually from 92.2 µM), hits mostly inhibitors; 360,000 tested, 0.21% active; AID 651644; active means well fitted falling curve with a large enough effect; inconclusive means small, poorly fitted or top-dose-only effect; inactive means no such curve, though single readings can be large or run the other way; further: nearly all actives have a fitted effect of over 50% in size
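Fission yeast RE007 carrying one integrated HIV-1 vpr copy, seeded at OD 0.01 in PMG+AL medium with 23 nL pinned compound. Grown 24 h at 30 degrees; viability read by BacTiter-Glo luminescence after 5 min.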
LmPK inhibitor = blocks Leishmania mexicana pyruvate kinase activity. Q27686. purified LmPK, Kinase-Glo ATP luminescence, 1 h. Potency, µM (series often up to 57.5 µM), usual class: inhibitors. 290,000 tested, 0.37% active
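qHTS format; LmPK 0.1 nM; substrates PEP 0.5 mM and ADP 0.1 mM. One-hour room-temperature incubation, then coupled luciferase luminescence; 0.5 nM enzyme wells mark activation.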
CHX counter = affects cycloheximide protein synthesis inhibition readout, counter-screen. cell reporter, cycloheximide protein synthesis inhibition counterscreen. max response, %. 300,000 tested, 12% active; in the data active means max response mostly above about 13%, no sharp cut-off; inactive means mostly below about 14%; further: read at 38.3 µM for the half of the compounds with a filed dose
Tb PYK inh = inhibitors of Trypanosoma brucei pyruvate kinase; Q57TT1; 410,000 tested, 0.12% active; TbPYK enzyme, Kinase-Glo Plus ATP luminescence, 45 min; Potency, µM (top dose mostly 76.8 µM), hits mostly inhibitors; further: nearly all actives have a fitted effect of over 50% in size
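In this concentration-response screen, enzyme-free wells defined baseline while DMSO plates tracked drift. Each reaction combined TbPYK, substrate, compound and 130 uM ADP for 45 min at room temperature. Kinase-Glo Plus luminescence gave the signal.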
Giardia FBPA inh = blocks Giardia fructose-bisphosphate aldolase activity | purified Giardia FBPA | A8B2U2 | 290,000 tested, 0.71% active | Potency, µM (doses to about 59.6 µM), most hits filed as inhibitors; further: nearly all actives have a fitted effect of over 55% in size
Target sequence (A8B2U2 whole entry, looked up): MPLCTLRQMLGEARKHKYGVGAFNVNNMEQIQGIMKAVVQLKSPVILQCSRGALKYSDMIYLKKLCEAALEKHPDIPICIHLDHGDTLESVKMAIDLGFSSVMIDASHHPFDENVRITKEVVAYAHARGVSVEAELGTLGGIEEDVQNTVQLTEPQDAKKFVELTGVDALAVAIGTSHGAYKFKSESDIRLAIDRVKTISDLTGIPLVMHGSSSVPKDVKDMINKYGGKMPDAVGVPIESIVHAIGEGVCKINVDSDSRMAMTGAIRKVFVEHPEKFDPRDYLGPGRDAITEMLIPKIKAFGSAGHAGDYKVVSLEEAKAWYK
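Giardia FBPA (40 nM reagent) was preincubated 10 min at RT with compound (up to 57.5 uM final), then substrate plus GAPDH/TPI/NAD/arsenate coupling system with diaphorase/resazurin was added; resorufin fluorescence (525/598 nm) was read after 20 min.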
Hits are given with their value; . = inactive; ? = inconclusive; / = not tested or not shown; [ ] = remark or other dose. Unless noted, the call rests on the fitted dose curve; in most records, active means well fitted curve in the direction sought with a large enough effect; inconclusive means small, poorly fitted or top-dose-only effect, or another doubt; inactive means no such curve, though single readings can be large; an effect the other way counts as inactive or inconclusive.

SMILES	Shiga inhibitor	RE007 growth inh	LmPK inhibitor	CHX counter	Tb PYK inh	Giardia FBPA inh
Cc1ccc(NC(=O)CCN2CCCCC2)cc1	41	.	.	29	.	.
O=C(O)Cc1sc(NC2CCCCC2)nc1-c1ccc(Cl)cc1	42	.	.	54	.	.
CCC(=O)NNc1ncnc2ccccc12	.	.	.	.	.	.
Cc1ccccc1NC(=S)NC(=O)COc1ccccc1C	.	.	.	27.5	.	/
COc1ccccc1C=NNC(=O)NN=Cc1ccccc1OC	/	.	/	/	.	/
c1nc(N2CCOCC2)c2cc(-c3ccoc3)ccc2n1	/	/	/	/	/	.
O=S(=O)(NC1=NCCCCC1)c1ccc2ccccc2c1	.	.	.	23	.	.
CCn1c(SCC(=O)Nc2ccc3c(c2)oc2ccccc23)nnc1-c1ccc(N)cc1	.	.	.	35	.	.
COc1ccc(OC)c(NC(=O)Cn2ccc3ccccc3c2=O)c1	/	/	/	/	.	/
COc1ccc(NC(=O)c2ccc3c(c2)N(C)CCS3)cc1	66.7	.	.	59.5	.	.
Cc1oc(-c2ccc(C(=O)NCc3ccccc3Cl)cc2)nc1CN1CCc2ccccc21	/	/	/	/	.	/
CN(c1cccc(NC(=O)Nc2cccc(Cl)c2)c1)S(C)(=O)=O	94.0	.	.	36.6	.	.
CCCc1nnc(NC(=O)Cc2coc3c(C)c(C)ccc23)s1	/	/	/	/	.	/
Cc1ccc(-c2csc(-c3nc(-c4ccc(Br)s4)cs3)n2)cc1	/	/	/	/	.	/
O=C(Nc1ccccc1N1CCOCC1)c1cc2c(s1)CCCCC2	53	.	.	40	.	.
Cc1ccc(S(=O)(=O)N2CCN(c3nc(-c4ccc(F)cc4)nc4cc(Cl)ccc34)CC2)cc1	.	/	/	.	/	/
C/C(=N/NC(=O)c1ccc(Br)o1)c1cccs1	123	.	.	50	.	/
COc1ccc(NC(=O)N2c3ccccc3C(C)=CC2(C)C)cc1	38	.	.	20	.	.
COc1ccc(Cn2ccc3nc(C)c(C(=O)N4CCN(c5cc(C)ccc5C)CC4)cc3c2=O)cc1	/	/	/	/	.	/
CCCCC/C=C\C/C=C\C/C=C\CCCCCCC(=O)NCC(=O)O	/	/	/	/	/	.
Cc1ccccc1CS(=O)(=O)Cc1ccc(C(=O)NCc2ccccn2)o1	.	.	.	.	.	.
CN1C(=O)C(Cc2c[nH]c3ccccc23)NC1=S (configuration not stated)	47.3	/	/	30.0	/	.
CC(C)N=C(NS(=O)(=O)c1ccccc1)C(Cl)(Cl)Cl	38	.	.	19	.	.
COc1ccccc1OCC(=O)N/N=C/c1cccc2cccnc12	.	.	.	.	.	/
Cc1cc(C)c2cc3c(N)c(C(=O)N4CCOCC4)sc3nc2c1	.	.	.	.	.	.
SMILES	Shiga inhibitor	RE007 growth inh	LmPK inhibitor	CHX counter	Tb PYK inh	Giardia FBPA inh
Cc1ccc(NC(=O)Cn2c(=O)c3ccc(Cl)cc3n3nncc23)cc1	/	/	/	/	.	/
Cc1ccc(NC(=S)N2CCCCC2)cc1C	43	.	.	20	.	.
CC1=C(c2ccc(C)c(C)c2)S(=O)(=O)N=C1N1CCC(C(=O)NCc2ccc(C)o2)CC1	/	/	/	/	.	/
O=C(Cc1sc(Nc2ccccc2)nc1-c1ccccc1)NCc1ccccc1	63	.	.	31	.	.
CNS(=O)(=O)c1cccc(C(=O)OCC(=O)Nc2ccc(-c3nc4ccc(C)cc4s3)cc2)c1	94	.	.	45	.	.
COc1ccccc1N1CCN(C(=O)CNC(=O)c2cn(-c3ccccc3OC)c(=O)c3ccccc23)CC1	.	.	.	14	.	.
COc1ccc(-c2cccc(C(=O)Nc3ccc(OC)c(OC)c3)c2)cc1	.	.	.	.	.	.
COc1cc(C)c2c(=O)cc(-c3ccccc3)oc2c1	/	/	/	/	/	.
CCOC(=O)c1cnc(SCC(=O)c2ccc3c(c2)OCCO3)nc1N	103.8	.	.	27.8	.	.
COC(=O)C/C=C\[C@@H](C)[C@@H](/C=N\OC[C@@H](C)[C@H](OCc1ccccc1)C(C)C)OC	/	/	/	/	/	.[12.9 µM]
C/C(=N\NC(=O)c1cc(Br)ccc1O)c1cccs1	126	.	.	37	.	.
COc1ccc(-c2cnnc(CCCn3ccnc3-c3ccccc3)n2)cc1	/	/	/	/	/	.[12.9 µM]
CCOc1ccc(NC(=O)CSc2ncc3c(n2)-c2ccc(Cl)cc2N(Cc2ccccc2)S3(=O)=O)cc1	/	/	/	/	.	/
COc1ccc(/C=N/NS(=O)(=O)c2ccc(C)cc2)cc1OC(=O)c1ccccc1	.	.	.	.	.	.
COc1ccc(C2c3c(ncn(Cc4ccco4)c3=N)Oc3ccc4ccccc4c32)cc1 (configuration not stated)	.	.	.	.	.	.
CC1CCCN(C(=O)Cn2c(=O)n(CC3CCC(C(=O)NC(C)C)CC3)c(=O)c3sccc32)C1 (configuration not stated)	/	/	/	/	.	/
Cc1ccc(C(=O)NCC(=O)N2CCCCCCC2)cc1	/	.	/	/	.	/
COc1ccc(N2CCN(c3ccc(C(=O)O)cc3[N+](=O)[O-])CC2)cc1	.	.	.	12	.	.
Cc1noc(C(=O)Nc2ccc3c(c2)OCO3)c1Cl	79	.	.	37	.	.
CCCSc1nnc(NC(=O)Nc2ccccc2)s1	.	/	.	18.8	.	.
CCOC(=O)/C=C(C)\C=C\c1c[nH]c2ccccc12	55.6	.	.	29.7	.	.
O=C(Nc1ccc(Cl)cc1Cl)c1cc2ccccc2o1	57	.	.	51	.	.
Cc1cccc(Nc2nc(N)c(C#N)c(CC#N)c2C#N)c1	.	.	.	.	.	?
COCCCNC(=O)C(=O)NCC(c1ccc2c(c1)OCO2)N1CCOCC1 (configuration not stated)	/	/	/	/	.	/
CC/C(=N\NC(=O)Nc1ccccc1)c1ccccc1	.	.	.	19.4	.	.
O=C(/C=C/c1ccc2c(c1)OCO2)Nc1nc2ccc(F)cc2s1	63	.	.	22	.	.
COc1ccc(C(=O)NNC(=O)c2ccncc2)cc1	.	.	.	.	.	.
Cc1ccccc1C(=O)NCCNC(=O)c1ccccn1	.	.	.	.	.	.

Screens as filed in PubChem BioAssay.
